From the supplement of paper PMC6411743
± gives the standard deviation of the averaged measurements. Targets with the largest changes are over-represented here; the source holds about 6,500 in all.

Compound: Nc1ncnc2c1ncn2[C@@H]1O[C@H](COP(=O)(O)OP(=O)(O)OP(=O)(O)O)[C@@H](O)[C@H]1O [adenosine triphosphate]
Experiment: NP40-soluble protein abundance relative to vehicle (solubility fold change) (ratio); higher = more soluble protein in presence of ATP
In short: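 In three independent experiments, Jurkat crude lysate made by Dounce homogenisation was treated for 10 min at room temperature and then 3 min at 37 °C with eight concentrations ranging from 0.1 to 10 mM. It was then solubilised with 0.8% NP40 plus benzonase for 60 min at 4 °C and ultracentrifuged. The supernatant was TMT-labelled for LC-MS/MS, and each value is the fold change against the detergent-processed vehicle for the same replicate, using vsn-normalised intensities.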

Chain of UniProt P28908 (P28908 whole entry): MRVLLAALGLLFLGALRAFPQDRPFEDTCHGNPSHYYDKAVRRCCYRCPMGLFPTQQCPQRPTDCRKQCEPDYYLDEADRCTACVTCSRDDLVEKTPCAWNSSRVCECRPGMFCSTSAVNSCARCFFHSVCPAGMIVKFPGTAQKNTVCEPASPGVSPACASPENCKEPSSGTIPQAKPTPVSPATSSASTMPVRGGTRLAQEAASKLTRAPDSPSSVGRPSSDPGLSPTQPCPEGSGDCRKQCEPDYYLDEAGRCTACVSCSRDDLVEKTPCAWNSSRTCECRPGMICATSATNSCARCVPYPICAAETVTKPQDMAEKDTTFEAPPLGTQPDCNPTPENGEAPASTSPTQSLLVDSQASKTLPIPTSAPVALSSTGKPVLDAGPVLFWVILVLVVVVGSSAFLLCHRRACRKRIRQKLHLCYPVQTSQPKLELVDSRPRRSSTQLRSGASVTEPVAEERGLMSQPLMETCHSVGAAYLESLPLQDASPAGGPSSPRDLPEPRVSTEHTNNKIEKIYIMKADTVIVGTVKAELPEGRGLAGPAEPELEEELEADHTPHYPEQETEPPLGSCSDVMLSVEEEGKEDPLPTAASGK
Chain of UniProt P55769 (P55769 whole entry): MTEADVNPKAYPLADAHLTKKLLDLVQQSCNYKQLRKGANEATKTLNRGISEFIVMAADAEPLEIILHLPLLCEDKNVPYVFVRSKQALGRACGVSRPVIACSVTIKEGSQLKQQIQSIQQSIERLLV
Chain of UniProt P06576 (P06576 whole entry, one chain of several): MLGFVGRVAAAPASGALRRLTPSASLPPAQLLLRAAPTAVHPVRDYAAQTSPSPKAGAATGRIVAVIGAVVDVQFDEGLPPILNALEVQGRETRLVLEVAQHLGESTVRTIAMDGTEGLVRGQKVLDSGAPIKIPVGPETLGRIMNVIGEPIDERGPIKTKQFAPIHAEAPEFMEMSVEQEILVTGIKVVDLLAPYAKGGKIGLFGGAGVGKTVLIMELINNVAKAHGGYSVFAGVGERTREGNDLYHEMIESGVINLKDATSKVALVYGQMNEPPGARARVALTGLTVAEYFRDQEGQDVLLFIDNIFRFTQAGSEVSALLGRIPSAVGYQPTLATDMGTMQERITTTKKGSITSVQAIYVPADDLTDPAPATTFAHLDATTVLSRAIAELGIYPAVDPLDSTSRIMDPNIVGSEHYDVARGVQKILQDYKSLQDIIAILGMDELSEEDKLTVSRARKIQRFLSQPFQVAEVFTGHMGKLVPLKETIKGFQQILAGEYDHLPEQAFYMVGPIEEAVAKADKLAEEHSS
Chain of UniProt P22087 (P22087 whole entry): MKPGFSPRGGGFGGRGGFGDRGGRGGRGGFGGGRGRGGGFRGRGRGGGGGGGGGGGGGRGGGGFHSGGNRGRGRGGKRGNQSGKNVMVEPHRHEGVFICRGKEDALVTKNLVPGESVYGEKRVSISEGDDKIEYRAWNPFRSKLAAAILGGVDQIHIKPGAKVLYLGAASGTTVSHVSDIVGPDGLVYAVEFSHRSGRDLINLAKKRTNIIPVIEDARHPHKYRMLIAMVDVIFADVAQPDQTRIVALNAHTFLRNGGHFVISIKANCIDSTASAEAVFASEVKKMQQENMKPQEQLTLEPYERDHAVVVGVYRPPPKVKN
Chain of UniProt P26639 (P26639 whole entry): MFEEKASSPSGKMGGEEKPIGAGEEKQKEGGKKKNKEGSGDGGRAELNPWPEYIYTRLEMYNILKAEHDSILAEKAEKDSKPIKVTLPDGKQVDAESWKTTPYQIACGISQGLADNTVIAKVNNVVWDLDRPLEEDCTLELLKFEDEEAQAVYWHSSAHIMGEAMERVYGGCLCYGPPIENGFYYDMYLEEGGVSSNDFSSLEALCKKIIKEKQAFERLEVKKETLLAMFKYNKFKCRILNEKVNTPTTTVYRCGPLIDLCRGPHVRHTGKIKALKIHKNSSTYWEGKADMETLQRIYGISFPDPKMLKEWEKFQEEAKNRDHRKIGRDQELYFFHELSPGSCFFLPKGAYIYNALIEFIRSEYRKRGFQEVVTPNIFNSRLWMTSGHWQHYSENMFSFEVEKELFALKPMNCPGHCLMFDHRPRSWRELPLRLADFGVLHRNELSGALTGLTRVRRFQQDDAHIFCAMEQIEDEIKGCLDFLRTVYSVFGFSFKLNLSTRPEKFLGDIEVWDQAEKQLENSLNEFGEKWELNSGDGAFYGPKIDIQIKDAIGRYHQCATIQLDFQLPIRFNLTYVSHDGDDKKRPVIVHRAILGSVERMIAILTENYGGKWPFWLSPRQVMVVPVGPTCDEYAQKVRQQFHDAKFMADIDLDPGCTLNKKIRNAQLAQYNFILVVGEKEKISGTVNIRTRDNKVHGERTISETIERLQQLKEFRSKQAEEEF
Chain of UniProt Q01196 (Q01196 whole entry): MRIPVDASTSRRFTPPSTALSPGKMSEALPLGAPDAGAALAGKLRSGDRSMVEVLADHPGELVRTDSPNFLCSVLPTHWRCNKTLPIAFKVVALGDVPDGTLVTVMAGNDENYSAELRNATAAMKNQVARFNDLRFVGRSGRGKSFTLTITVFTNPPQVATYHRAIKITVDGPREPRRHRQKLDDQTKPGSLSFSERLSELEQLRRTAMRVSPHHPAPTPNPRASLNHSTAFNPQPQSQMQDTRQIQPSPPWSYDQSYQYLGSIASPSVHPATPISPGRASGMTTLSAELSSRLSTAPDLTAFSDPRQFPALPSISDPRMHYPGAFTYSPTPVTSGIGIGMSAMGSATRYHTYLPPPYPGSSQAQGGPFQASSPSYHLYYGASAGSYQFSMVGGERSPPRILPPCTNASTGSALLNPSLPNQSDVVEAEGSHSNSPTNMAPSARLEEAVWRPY
Chain of UniProt O75446 (O75446 whole entry): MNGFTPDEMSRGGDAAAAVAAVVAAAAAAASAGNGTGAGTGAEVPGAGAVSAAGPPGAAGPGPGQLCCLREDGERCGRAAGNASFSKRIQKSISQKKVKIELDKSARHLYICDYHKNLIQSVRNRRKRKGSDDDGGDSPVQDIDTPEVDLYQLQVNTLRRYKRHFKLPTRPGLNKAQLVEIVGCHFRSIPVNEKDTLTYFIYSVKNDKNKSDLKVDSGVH
Chain of UniProt P08243 (P08243 whole entry): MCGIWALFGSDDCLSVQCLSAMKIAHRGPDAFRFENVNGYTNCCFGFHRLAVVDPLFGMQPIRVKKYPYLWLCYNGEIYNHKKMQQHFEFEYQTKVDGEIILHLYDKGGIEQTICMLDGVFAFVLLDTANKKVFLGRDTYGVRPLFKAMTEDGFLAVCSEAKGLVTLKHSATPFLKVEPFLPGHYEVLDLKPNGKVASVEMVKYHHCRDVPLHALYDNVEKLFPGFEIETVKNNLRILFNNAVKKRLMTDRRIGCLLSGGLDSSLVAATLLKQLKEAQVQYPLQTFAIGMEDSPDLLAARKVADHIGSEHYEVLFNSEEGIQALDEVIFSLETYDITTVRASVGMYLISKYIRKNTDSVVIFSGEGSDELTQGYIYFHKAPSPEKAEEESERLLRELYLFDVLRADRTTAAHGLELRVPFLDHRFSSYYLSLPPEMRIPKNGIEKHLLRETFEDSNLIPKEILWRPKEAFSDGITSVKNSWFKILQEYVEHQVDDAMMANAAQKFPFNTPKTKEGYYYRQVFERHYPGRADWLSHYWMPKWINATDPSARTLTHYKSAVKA
Chain of UniProt P16150 (P16150 whole entry): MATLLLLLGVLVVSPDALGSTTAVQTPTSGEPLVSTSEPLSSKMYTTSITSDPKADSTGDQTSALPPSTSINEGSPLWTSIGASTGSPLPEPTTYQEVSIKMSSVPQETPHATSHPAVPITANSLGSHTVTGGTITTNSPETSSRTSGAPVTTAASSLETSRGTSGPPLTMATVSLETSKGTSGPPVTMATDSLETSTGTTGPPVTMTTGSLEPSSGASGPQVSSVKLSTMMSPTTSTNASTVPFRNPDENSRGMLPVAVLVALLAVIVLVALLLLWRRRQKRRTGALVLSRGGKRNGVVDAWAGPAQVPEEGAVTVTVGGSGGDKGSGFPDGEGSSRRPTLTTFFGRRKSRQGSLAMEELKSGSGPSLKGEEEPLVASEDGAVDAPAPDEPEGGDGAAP
Chain of UniProt Q00534 (Q00534 whole entry): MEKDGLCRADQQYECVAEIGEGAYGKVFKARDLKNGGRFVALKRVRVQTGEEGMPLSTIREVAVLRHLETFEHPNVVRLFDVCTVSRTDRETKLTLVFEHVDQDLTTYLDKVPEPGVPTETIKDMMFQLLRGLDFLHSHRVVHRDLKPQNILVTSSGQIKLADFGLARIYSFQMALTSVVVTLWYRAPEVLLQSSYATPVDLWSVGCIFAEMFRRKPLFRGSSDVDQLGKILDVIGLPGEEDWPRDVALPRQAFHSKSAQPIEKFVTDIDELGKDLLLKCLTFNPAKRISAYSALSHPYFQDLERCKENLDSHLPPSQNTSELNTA
Chain of UniProt O95721 (O95721 whole entry): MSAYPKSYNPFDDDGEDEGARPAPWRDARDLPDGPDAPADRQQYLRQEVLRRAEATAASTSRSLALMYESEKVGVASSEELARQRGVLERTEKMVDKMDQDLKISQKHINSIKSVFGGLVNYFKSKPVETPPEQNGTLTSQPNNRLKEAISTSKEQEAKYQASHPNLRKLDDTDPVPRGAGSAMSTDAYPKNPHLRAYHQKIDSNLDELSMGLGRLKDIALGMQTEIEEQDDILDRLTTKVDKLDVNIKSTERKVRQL
Chain of UniProt P08134 (P08134 whole entry, one chain of several): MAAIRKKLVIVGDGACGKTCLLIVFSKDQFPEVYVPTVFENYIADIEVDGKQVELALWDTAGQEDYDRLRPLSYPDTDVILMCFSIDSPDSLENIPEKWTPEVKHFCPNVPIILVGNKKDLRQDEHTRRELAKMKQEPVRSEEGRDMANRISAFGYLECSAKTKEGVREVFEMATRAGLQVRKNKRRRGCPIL
Chain of UniProt P62253 (P62253 whole entry): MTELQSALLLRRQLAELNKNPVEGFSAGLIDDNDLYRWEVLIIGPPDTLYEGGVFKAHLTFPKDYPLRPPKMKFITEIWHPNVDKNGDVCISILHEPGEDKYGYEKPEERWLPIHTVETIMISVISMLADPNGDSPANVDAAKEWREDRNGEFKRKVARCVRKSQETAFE

Target	NP40-soluble protein abundance (concentration: 1mM)	NP40-soluble protein abundance (concentration: 2mM)	NP40-soluble protein abundance (concentration: 4mM)	NP40-soluble protein abundance (concentration: 6mM)	NP40-soluble protein abundance (concentration: 8mM)	NP40-soluble protein abundance (concentration: 10mM)
UniProt P55769	1.03 ± 0.15	1.06 ± 0.11	1.13 ± 0.13	1.23 ± 0.11	1.28 ± 0.049	1.33 ± 0.24
UROS (UniProt P10746)	0.973 ± 0.029	0.988 ± 0.041	0.98 ± 0.061	0.968 ± 0.038	0.95 ± 0.059	0.927 ± 0.054
AGA (UniProt P20933)	0.925 ± 0.059	0.964 ± 0.07	0.978 ± 0.079	0.94 ± 0.081	0.914 ± 0.064	0.876 ± 0.071
TPMT (UniProt P51580)	1 ± 0.084	1 ± 0.077	0.985 ± 0.064	0.954 ± 0.12	0.992 ± 0.057	0.979 ± 0.044
PSMC2 (UniProt P35998)	0.9515 ± 0.0057	0.914 ± 0.029	0.882 ± 0.016	0.908 ± 0.1	0.899 ± 0.053	0.894 ± 0.047
SAP30 (UniProt O75446)	0.93 ± 0.092	0.952 ± 0.092	0.907 ± 0.073	0.971 ± 0.15	0.96 ± 0.044	0.915 ± 0.13
SGPL1 (UniProt O95470)	1.05 ± 0.14	1.03 ± 0.1	1.02 ± 0.086	0.965 ± 0.094	1.07 ± 0.079	1.06 ± 0.075
UniProt O96028|O96028-3|O96028-5	1.31 ± 0.054	1.45 ± 0.072	1.54 ± 0.11	1.62 ± 0.12	1.62 ± 0.12	1.74 ± 0.18
UniProt P18583|P18583-5|P18583-7|P18583-9	1.28 ± 0.057	1.3 ± 0.075	1.36 ± 0.099	1.49 ± 0.14	1.45 ± 0.095	1.55 ± 0.13
UniProt P13674|P13674-2	1.01 ± 0.0016	1.01 ± 0.022	0.994 ± 0.027	1.03 ± 0.054	1.01 ± 0.034	1.04 ± 0.045
ZBTB11 (UniProt O95625)	1.03 ± 0.057	1.004 ± 0.0071	1.03 ± 0.053	0.949 ± 0.021	0.97 ± 0.015	0.979 ± 0.04
UniProt Q01196|Q01196-8|Q01196-2	1.07 ± 0.026	1.08 ± 0.024	1.11 ± 0.016	1.17 ± 0.034	1.15 ± 0.028	1.21 ± 0.034
UniProt O94925|O94925-3	1.02 ± 0.071	0.968 ± 0.035	0.981 ± 0.078	0.944 ± 0.05	0.978 ± 0.061	0.947 ± 0.039
RBM25 (UniProt P49756)	1.21 ± 0.074	1.33 ± 0.12	1.68 ± 0.22	2.25 ± 0.24	2.63 ± 0.34	3.08 ± 0.38
CD53 (UniProt P19397)	0.898 ± 0.042	0.833 ± 0.05	0.85 ± 0.06	0.832 ± 0.049	0.823 ± 0.07	0.791 ± 0.093
UniProt P62937|P62937-2	0.914 ± 0.063	1.02 ± 0.05	0.894 ± 0.091	0.992 ± 0.084	0.882 ± 0.11	0.962 ± 0.056
FBL (UniProt P22087)	1.11 ± 0.075	1.13 ± 0.058	1.25 ± 0.047	1.544 ± 0.0074	1.93 ± 0.025	2.51 ± 0.15
SPN (UniProt P16150)	0.828 ± 0.17	0.803 ± 0.16	0.812 ± 0.13	0.835 ± 0.14	0.765 ± 0.094	0.71 ± 0.2
UniProt P54274|P54274-2	1.14 ± 0.12	1.27 ± 0.17	1.43 ± 0.17	1.69 ± 0.26	1.58 ± 0.25	1.88 ± 0.35
EMD (UniProt P50402)	1.13 ± 0.096	1.16 ± 0.1	1.14 ± 0.11	1.11 ± 0.1	1.12 ± 0.086	1.15 ± 0.05
GALK2 (UniProt Q01415)	0.938 ± 0.068	0.975 ± 0.073	0.985 ± 0.012	0.86 ± 0.12	0.956 ± 0.066	0.968 ± 0.037
CDK6 (UniProt Q00534)	0.984 ± 0.047	0.999 ± 0.051	0.988 ± 0.05	0.955 ± 0.058	0.966 ± 0.041	0.974 ± 0.064
UniProt P28908|P28908-3	0.986 ± 0.073	0.999 ± 0.0037	1.08 ± 0.13	0.992 ± 0.073	0.951 ± 0.041	0.964 ± 0.026
TMEM63A (UniProt O94886)	0.9962 ± 0.0062	1.016 ± 0.004	1.01 ± 0.023	1.0012 ± 0.00078	0.961 ± 0.024	0.979 ± 0.01

Target	NP40-soluble protein abundance (concentration: 1mM)	NP40-soluble protein abundance (concentration: 2mM)	NP40-soluble protein abundance (concentration: 4mM)	NP40-soluble protein abundance (concentration: 6mM)	NP40-soluble protein abundance (concentration: 8mM)	NP40-soluble protein abundance (concentration: 10mM)
ATRN (UniProt O75882)	0.928 ± 0.039	0.947 ± 0.048	0.975 ± 0.015	0.959 ± 0.095	0.896 ± 0.01	0.899 ± 0.057
BANF1 (UniProt O75531)	5.83 ± 1.6	5.36 ± 0.56	5.89 ± 1.4	6.26 ± 1.4	5.6 ± 0.81	5.02 ± 1.8
UniProt P06576|F8W0P7	0.822 ± 0.18	1.04 ± 0.22	0.825 ± 0.21	1.07 ± 0.2	1.05 ± 0.16	0.814 ± 0.21
IARS (UniProt P41252)	1.1 ± 0.14	1 ± 0.072	0.974 ± 0.058	0.905 ± 0.059	1.05 ± 0.035	0.975 ± 0.078
UniProt P26639	1 ± 0.1	0.988 ± 0.075	0.95 ± 0.078	0.928 ± 0.11	0.989 ± 0.054	0.949 ± 0.042
CCNA2 (UniProt P20248)	0.998 ± 0.059	0.977 ± 0.027	0.993 ± 0.017	1.03 ± 0.046	0.9881 ± 0.0022	0.995 ± 0.05
UniProt Q02880-2	1.28 ± 0.061	1.36 ± 0.045	1.57 ± 0.067	1.73 ± 0.13	1.99 ± 0.11	2.07 ± 0.057
UniProt P08243|P08243-2|P08243-3	1.1 ± 0.13	1.1 ± 0.12	1.1 ± 0.11	1.03 ± 0.14	1.15 ± 0.12	1.09 ± 0.097
XPA (UniProt P23025)	0.975 ± 0.021	0.979 ± 0.033	0.965 ± 0.054	1.02 ± 0.027	0.954 ± 0.1	0.968 ± 0.05
UniProt P62253	1.06 ± 0.053	1.05 ± 0.071	1 ± 0.07	1.01 ± 0.11	1.03 ± 0.097	0.947 ± 0.049
UniProt P21675|P21675-12|P21675-2|P21675-3|P21675-4|P21675-5|P21675-6|P21675-7|P21675-9	1.11 ± 0.067	1.11 ± 0.048	1.11 ± 0.066	1.15 ± 0.14	1.2 ± 0.079	1.19 ± 0.091
AKR1A1 (UniProt P14550)	0.989 ± 0.046	0.979 ± 0.047	0.956 ± 0.048	0.959 ± 0.086	0.986 ± 0.059	0.944 ± 0.05
EIF2S1 (UniProt P05198)	1.04 ± 0.043	1.05 ± 0.034	1.02 ± 0.027	1.04 ± 0.07	1.06 ± 0.053	1.05 ± 0.051
UniProt Q00653|Q00653-4	1.006 ± 0.0072	0.99 ± 0.026	0.971 ± 0.025	0.995 ± 0.022	0.965 ± 0.021	0.973 ± 0.012
COX5B (UniProt P10606)	0.9588 ± 0.0074	0.963 ± 0.013	0.966 ± 0.032	1.01 ± 0.028	0.936 ± 0.055	0.929 ± 0.012
SNAP29 (UniProt O95721)	0.967 ± 0.086	0.943 ± 0.043	0.939 ± 0.055	0.967 ± 0.04	0.939 ± 0.036	0.877 ± 0.046
UniProt P56381	2.11 ± 1.8	0.927 ± 0.037	0.827 ± 0.014	1.2 ± 0.39	0.93 ± 0.067	0.875 ± 0.046
UniProt P59190	1.18 ± 0.054	2.37 ± 1.5	1.25 ± 0.21	1.16 ± 0.23	1.22 ± 0.2	1.18 ± 0.15
UniProt P49354|H0YCW1	1.05 ± 0.088	1.01 ± 0.059	1.03 ± 0.053	0.955 ± 0.12	1.04 ± 0.076	0.996 ± 0.062
UniProt P08134|Q5JR08	0.974 ± 0.053	0.998 ± 0.031	0.975 ± 0.024	1 ± 0.05	0.957 ± 0.067	0.971 ± 0.027
UniProt Q02078-2|Q02078-6	0.954 ± 0.086	0.939 ± 0.046	0.936 ± 0.065	0.926 ± 0.036	0.907 ± 0.032	0.949 ± 0.048
UniProt P61201|P61201-2	0.9548 ± 0.0092	0.945 ± 0.031	0.9178 ± 0.005	0.968 ± 0.03	0.912 ± 0.043	0.916 ± 0.026
CDKN1B (UniProt P46527)	0.964 ± 0.099	0.998 ± 0.057	0.985 ± 0.08	1.09 ± 0.077	0.919 ± 0.071	0.916 ± 0.1
